PubChem BioAssay (Tox21)
Results filed as inconclusive are left out. Entries that show only a call come without a potency. Activity calls are given as the source filed them. Calls come from the whole dose curve; as a rule, active = well fitted inhibition curve with a large enough effect in the repeat runs; inconclusive = weak or mixed curves, or effect the other way; inactive = no such curve, though single readings can be large or run the other way.

Experiment: qHTS assay to identify small molecule antagonists of the retinoic acid receptor (RAR) signaling pathway (AID 1159552; note: nearly all actives have a fitted effect of over 50% in size)
Conditions: C3RL4 RARE luciferase reporter, retinol-stimulated, 6 h; series mostly up to 92.4 µM
How it was run: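 Retinol at 1 uM final stimulated RARE-luciferase expression in C3RL4 cells exposed to test compounds for 6 hr at 37 C. Reduced luminescence, read 30 min after detection reagent, indicated pathway antagonism.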
Potency is the fitted concentration of half-maximal effect.

Compound	Potency
CC1(C)COCN1	inactive
CCCCOC(=O)C(C)CC (centres undefined)	inactive
CO[Si](CCC1CCC2OC2C1)(OC)OC (centres undefined)	inactive
Clc1ccc(C(c2ccccc2Cl)C(Cl)Cl)cc1 (centres undefined)	54.5 µM (active)
CC1=CCC(=O)O1	inactive
CC(C)c1cccc(C(C)C)c1N1C(=O)c2ccc(O)cc2C1=O	24.3 µM (active)
COc1cccc(OC)c1O	inactive
C=C(C)CCCC	inactive
CCOCOCC	inactive
CCN=C1C=CC(=C(c2ccc(N(CC)CC)cc2)c2ccc(N(CC)CC)cc2)c2ccccc21	4.83 µM (active)
CCCC(=O)OCC(COC(=O)CCC)OC(=O)CCC	inactive
CCO[Si](C)(C)OCC	inactive
CS(C)(=O)=O	inactive
CCCCCCCCCCCCN(CCO)CCO	54.3 µM (active)
CC(C)=CCCC(C)O (centres undefined)	inactive
C#CC(O)CCC (centres undefined)	inactive
C/C=C/C(=O)C1=C(C)CCCC1(C)C	inactive
CCc1cccc(CC)c1NC(=O)C(=O)O	inactive
COc1ccccc1C=O	inactive
CCOC(=O)CN	inactive
Cc1cccc(C)c1NC(=O)CN1CCN(CCCC(c2ccc(F)cc2)c2ccc(F)cc2)CC1	26.6 µM (active)
O=C1OC(OC(=O)c2cccnc2Nc2cccc(C(F)(F)F)c2)c2ccccc21 (centres undefined)	inactive
C=CC/C=C/C/C=C/C/C=C/C	inactive
CCOC(OCC)C(=O)c1ccccc1	inactive
Oc1cc2ccccc2cc1O	inactive
Cc1cccc(N(C)C)c1	inactive
CCCCCCCC/C=C/CCCOC(C)=O	inactive
Cc1cncc(C)c1	inactive
O=CC1CC1	inactive
